According to PubChem BioAssay AID1974 (The Scripps Research Institute Molecular Screening Center, 2009):
In all, about 300,000 compounds went through this assay and about 3,200 (1.1%) were called active. This excerpt belongs to a sample that is enriched for actives. Values without a mark were called inactive.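 How the source made its calls: active means inhibition above the campaign mean inhibition plus 3 SD (cut at about 35% in these data); inactive means the rest.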

These compounds were tested against Glutathione S-transferase omega-1 (Homo sapiens) (UniProt P78417) (assay: human GSTO1 enzyme inhibition – biochemical, fluorescence polarization, counter-screen for RBBP9 inhibitor project, primary screen (AID 1974;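 further: 0% = GSTO1-1 with DMSO and 100% = wells lacking GSTO1-1 enzyme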)). Settings: recombinant GSTO1, activity-based probe fluorescence polarization; at 5.96 µM; hits give high values.
Chain of Glutathione S-transferase omega-1 (Homo sapiens) (P78417 whole entry, looked up): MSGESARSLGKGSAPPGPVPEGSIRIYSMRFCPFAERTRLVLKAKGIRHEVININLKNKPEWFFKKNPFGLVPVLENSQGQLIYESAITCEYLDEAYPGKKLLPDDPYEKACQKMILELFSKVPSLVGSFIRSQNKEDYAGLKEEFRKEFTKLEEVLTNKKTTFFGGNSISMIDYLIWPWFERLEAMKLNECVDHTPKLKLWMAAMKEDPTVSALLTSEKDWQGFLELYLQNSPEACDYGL
In the case of CCN(CC(=O)NCc1cccs1)C(=O)c1ccc(OC)c(S(=O)(=O)N2CCOCC2)c1, the inhibition is reported as 11.9%.
Cc1ccc(-c2nn(-c3ccc(F)cc3)cc2C(=O)NCC(c2cccs2)N2CCOCC2)cc1 (centres undefined) gave an inhibition of -3.34%.
O=c1cc(CCl)nc2scc(-c3ccccc3)n12 was tested, and the inhibition was 85.3% (active).
With CCc1nnc(NC(=O)CSc2nc(SC)ns2)s1 the inhibition was 47.1% (active).
Compound CCCCn1c(N)c(N(CC(C)C)C(=O)c2cnc(C)cn2)c(=O)[nH]c1=O has an inhibition of -0.67%.
CCC(Oc1ccccc1C)C(=O)Nc1ccc(S(=O)(=O)Nc2cc(C)on2)cc1 (centres undefined) showed an inhibition of -0.82%.
Cc1ccc(NS(=O)(=O)c2ccc(C(=O)NCCCN3CCOCC3)cc2)cc1 was tested, and the inhibition was 10.7%.
For CCOc1ccc(N2CC(C(=O)N/N=C/c3sccc3C)CC2=O)cc1 (centres undefined), the inhibition was 8.53%.
COc1ccc(S(=O)(=O)/N=C2\C=C(NS(=O)(=O)c3ccccc3)C(=O)c3ccccc32)cc1 was tested, and the inhibition was 58.3% (active).
COc1ccc(C(C(=O)NC2CCCCC2)N(C(=O)c2snc(C(N)=O)c2N)c2ccccc2OC)cc1 (centres undefined) gave an inhibition of -5.23%.
COc1ccccc1CC(=O)NCCc1c[nH]c2ccccc12 was tested, and the inhibition was 5.81%.
COc1ccc(C(CNC(=O)c2cccc(S(=O)(=O)Nc3ccccc3Cl)c2)N2CCOCC2)cc1 (centres undefined) was tested, and the inhibition was -26.9%.
For CCN(C(=O)CSc1nnc(-c2ccc(OC(F)F)cc2)n1N)C1CCS(=O)(=O)C1 (centres undefined), the inhibition was -5.72%.
In the case of CCC(C)c1ccccc1N1CC(C(=O)N2CCN(S(=O)(=O)c3ccc(F)cc3)CC2)CC1=O (centres undefined), the inhibition is reported as 2.71%.
CCOC(=O)c1c(C)oc2cc(Sc3ccccc3)c(O)c(O)c12 was tested, and the inhibition was 47.9% (active).
Work on COc1cccc(N(C(=O)C2COc3ccccc3O2)C(C(=O)NC2CCCCC2)c2ccc(O)cc2)c1 (centres undefined) yielded an inhibition of 0.47%.
CCN(C(=O)COC(=O)c1cc(NS(=O)(=O)c2ccc(Cl)c([N+](=O)[O-])c2)ccc1O)C1CCCCC1 was tested, and the inhibition was 38.5% (active).
CCCCn1c(N)c(N(CC(C)C)C(=O)CN(C)S(=O)(=O)c2ccc(F)cc2)c(=O)[nH]c1=O showed an inhibition of 16.4%.
COC(=O)CCCC1=CC2=CC(=O)C(C)(OC(=O)c3cccs3)C(=O)C2=CN1c1cccc(C#N)c1 (centres undefined) was tested, and the inhibition was 10.6%.
With COc1ccccc1N(C)S(=O)(=O)c1ccc(Cl)c(C(=O)Nc2ccncc2)c1 the inhibition was 1.75%.
With Cc1cc(Cl)c(S(=O)(=O)Nc2ccc3c(c2)OCCO3)cc1OCC(N)=O the inhibition was 35.7% (active).
O=C(Nc1cc2c3c(c1)CC(=O)N3CCC2)c1ccccc1F showed an inhibition of -2.65%.
In the case of COc1ccc(NS(=O)(=O)c2ccc(O)c(C(=O)OCC(=O)NC3CCCCC3)c2)cc1, the inhibition is reported as -9.76%.
O=C(Nc1ccc(S(=O)(=O)N2CCCCC2)cc1)C1CCN(C(=O)c2ccc(F)cc2)CC1 showed an inhibition of -4.69%.
COCCCN(C(=O)CSCc1ccc(C)cc1)c1c(N)n(Cc2ccccc2)c(=O)[nH]c1=O showed an inhibition of -12.2%.
Cc1ccc2nc(NC(=O)C3CSC4(C)CCC(=O)N34)sc2c1 (centres undefined) was tested, and the inhibition was 1.93%.
Work on O=C(N/N=C/c1c[nH]c2ccccc12)c1ccccc1O yielded an inhibition of -1.35%.
CCC(C)NC(=O)C1c2ccccc2Oc2ccccc21 (centres undefined) gave an inhibition of 2.29%.
Compound CCN(CC(=O)Nc1c(F)cccc1F)C(=O)c1ccc(S(=O)(=O)N2CCCCC2)cc1 has an inhibition of 3.32%.
For Cc1nc2ccccc2c(=O)n1-c1ccc(F)c(NC(=O)c2cccs2)c1, the inhibition was -6.66%.
With CC1=C/C(=N\OS(=O)(=O)c2ccccc2)C=CC1=O the inhibition was 49.7% (active).
With CSc1nsc(NC(=O)Nc2ccccc2)n1 the inhibition was -11%.
C#CCOCCOCCOCCNc1nc(N2CCN(C(=O)CCCCCCCCCCNC(=O)[C@H]([C@@H](C)CC)n3cc(CCCCN=C(N)N)nn3)CC2)nc(N2CCN(C(=O)CCCCCCCCCCNC(=O)[C@H](CO)n3cc(CCCSC)nn3)CC2)n1 showed an inhibition of 0.8%.
For CC1CCC(CN2CCN=C2N(C)C)CC1 (centres undefined), the inhibition was 1.09%.
Cc1cccc(C)c1NC(=O)CNC(=O)c1c(C)nn(-c2ccccc2)c1C gave an inhibition of -1.44%.
CC(C)CCN1CCN=C1N(C)C showed an inhibition of -2.91%.
CCCCN(CCCC)CCC(O)c1cc2c(Cl)cc(Cl)cc2c2cc(C(F)(F)F)ccc12 (centres undefined) showed an inhibition of 7.04%.
Work on Clc1ccc(N/N=C/c2cccs2)nn1 yielded an inhibition of 6.83%.
COc1ccc(CC2c3cc(OC)c(OC)cc3CC[N+]2(C)CCC(=O)OCCCCCOC(=O)CC[N+]2(C)CCc3cc(OC)c(OC)cc3C2Cc2ccc(OC)c(OC)c2)cc1OC (centres undefined) was tested, and the inhibition was 11.1%.
In the case of CCOC(=O)c1ccc(NC(=O)c2c(N)n(C)c(=O)[nH]c2=O)cc1, the inhibition is reported as -7.15%.
Work on Cc1nn(-c2ccccc2)c(C)c1NC(=O)COc1ccc(Cl)cc1Cl yielded an inhibition of 8.17%.
O=C(O)c1cccc(NC(=S)N/N=C/c2c[nH]c3ccccc23)c1 was tested, and the inhibition was 48.7% (active).
COC(=O)c1ccc(CSc2nncn2C)cc1 gave an inhibition of -6.04%.
CN1C(C(=O)NCc2ccco2)CC2Cn3c(nc4ccccc43)C21 (centres undefined) gave an inhibition of 6.49%.
